The record followed here is PubChem BioAssay (EPA / NIEHS).

Inconclusive results are not listed. The source made the active and inactive calls. How the source made its calls: active means hit-call score of the fitted dose curve at least 0.9, where 1 is the maximum; inconclusive means response in the unintended direction; inactive means score below 0.9.

Read-out in the test: xenobiotic metabolism (CYP1A1), CYP1A1 (gene 1543)
The test is described as follows: CLD_CYP1A1_48hr: CellzDirect (CLD) Gene Expression Assay for xenobiotic metabolism (CYP1A1) at 48 hours (AID 2283705). How it is done:
CLD_48hr is a cell-based, multiplexed-readout assay that uses hepatocyte, a human liver primary cell, with measurements taken at 48 hours after chemical dosing in a 96-well plate.CLD_CYP1A1_48hr is one of 16 assay component(s) measured or calculated from the CLD_48hr assay. It is designed to make measurements of mRNA induction, a form of inducible reporter, as detected with chemiluminescence signals by Quantitative Nuclease Protection Assay (qNPA) technology.Data from the assay component CLD_CYP1A1_48hr was analyzed at the endpoint, CLD_CYP1A1_48hr, in the positive analysis fitting direction relative to DMSO as the negative control and baseline of activity. Using a type of inducible reporter, gain-of-signal activity can be used to understand changes in the reporter gene as they relate to the gene CYP1A1. Furthermore, this assay endpoint can be referred to as a primary readout. To generalize the intended target to other relatable targets, this assay endpoint is annotated to the cyp intended target family, where subfamily is xenobiotic metabolism.
Human hepatocyte cultures were treated daily for two consecutive days with fresh dosing solutions containing appropriate concentrations of the 320 ToxCast chemicals (chemical identities were blinded to CellzDirect and other ToxCast collaborators), vehicle control (0.2% DMSO), and positive control inducers as summarized in Table 1. Due to the large number of treatment groups and chemicals examined, the ToxCast chemicals were divided into two groups (spanning two independent cultures of hepatocytes from separate donor preparations (Hu778: ToxCast plates 1 and 2; Hu776: ToxCast plates 3 and 4). Each preparation of human hepatocyte cultures was treated with respective vehicle control, medium only control, set of six positive controls/reference chemicals for the five hepatic receptor pathways, and a subset of eight of the ToxCast chemicals (indoxacarb, pyrithiobac-sodium, norflurazon, cyhalofop-butyl, methomyl, thiram, acetochlor, and propiconazole). These replicate data, coupled with internal replicates designed within the blinded ToxCast chemical library, provided additional data to evaluate interindividual differences between hepatocyte preparations and their potential impact on chemical profiles.Cell morphology and integrity were evaluated using phase-contrast microscopy as an indicator of hepatocyte cell health (Tyson & Green, 1987). Cultures for each treatment group (i.e., media, vehicle [0.2% DMSO], positive control inducers [multiple concentrations], and the ToxCast chemicals [multiple concentrations]) were observed and cell morphology was assessed relative to vehicle control cultures at each harvest time point (0, 6, 24, or 48 h). […] Images were evaluated at the conclusion of the study to assess changes in cell integrity and account for the effects of chemical exposure on uncharacteristic changes in concentration-dependent gene expression profiles. The results from these determinations of apparent cytotoxicity were annotated (yes/no) alongside the corresponding qNPA data for reference.At the conclusion of each treatment period, hepatocyte cultures (96-well) were washed with 1 volume of HBSS, lysed by addition of 25 ul ArrayPlate lysis buffer (HTG, Tucson, AZ), and 70 ul/well of Denaturation Oil, denatured by incubation at 95C for 10 min, and frozen at approximately -70C until analysis by nuclease protection assay (qNPA) (Roberts et al., 2007). For qNPA analysis, cell lysates were thawed at 50C for approximately 30 min, qNPA probes were added, and samples were incubated at 95C for 10 min to begin the detection process by denaturing the target RNA, dissociating the duplexes and secondary structure hybridization. At the conclusion of the hybridization period, S1 nuclease reagent was added to each sample to digest all nonprotected nucleotides at 50C for 60-90 min. […]
Turning to `CCCCOC(=O)[C@@H](C)Oc1ccc(Oc2ccc(C(F)(F)F)cn2)cc1`, the call was inactive.
With `COC(=O)CSc1cc(N=c2sc(=O)n3n2CCCC3)c(F)cc1Cl`, the compound was called inactive.
Still for that read-out and setting: the result for `CC1(C)C(C=C(Cl)Cl)C1C(=O)OCc1cccc(Oc2ccccc2)c1` (stereo not drawn) reads “inactive”.
Consider `S=C([S-])NCCNC(=S)[S-].[Mn+2]`, for which the half-maximal activity concentration (AC50) (in general, the midpoint of the concentration-response curve, whichever way the signal moves) was 3.58 µM (active).
For the compound `CCOC(=O)COc1cc(-n2ncc(C(F)(F)F)c(C)c2=O)c(F)cc1Cl`, the compound was classed as inactive.
Take `CCCOC(=O)NCCCN(C)C`: the call was inactive.
The same measure, in the same setting: the result for `CCOC(=O)C(C)Oc1ccc(Oc2nc3ccc(Cl)cc3o2)cc1` (stereo not drawn) reads “inactive”.
As to `O=C(O)C1(C(=O)Nc2ccc(Cl)cc2Cl)CC1`, the compound was classed as inactive.
Turning to `CC(C)(C)[C@@H](O)[C@@H](Cc1ccc(Cl)cc1)n1cncn1`, the AC50 is 3.97 µM (active).
In the case of `COC(=O)c1c(Cl)nn(C)c1S(=O)(=O)NC(=O)Nc1nc(OC)cc(OC)n1`, the call was inactive.
On the same count and under the same terms, with `Cc1nn(C)c(Oc2ccccc2)c1C=NOCc1ccc(C(=O)OC(C)(C)C)cc1` the entry was “inactive”.
Regarding `CCCN(CCC)c1c([N+](=O)[O-])cc(C(F)(F)F)c(N)c1[N+](=O)[O-]`, the concentration at half-maximal activity (AC50) is 5.19 µM (active).
The same measure, in the same setting: the result for `CCN(Cc1c(F)cccc1Cl)c1c([N+](=O)[O-])cc(C(F)(F)F)cc1[N+](=O)[O-]` reads 1.22 µM (active); that for `N#CSCSc1nc2ccccc2s1`, 7.52 µM (active).
Consider `c1ccc(Nc2ccccc2)cc1`, for which the result was inactive.
Same read-out and setting: with `COC(=O)c1ccccc1S(=O)(=O)NC(=O)Nc1nc(OC(F)F)cc(OC(F)F)n1` the entry was “inactive”.
Consider `CSC(=O)c1cccc2nnsc12`, for which the call was inactive.
On the same count and under the same terms, the result for `CCNc1nc(N)nc(Cl)n1` reads “inactive”.
The same measure, in the same setting: the result for `CCCCC(CC)COC(=O)c1ccccc1C(=O)O` (stereo not drawn) reads “inactive”.
Same read-out and setting: the result for `COC(=O)c1ccc(CNS(C)(=O)=O)cc1S(=O)(=O)NC(=O)Nc1nc(OC)cc(OC)n1` reads “inactive”.
Turning to `CCCCOCCOCCOCc1cc2c(cc1CCC)OCO2`, the concentration at half-maximal activity (AC50) was 12 µM (active).
The same measure, in the same setting: the result for `O=C(Nc1ccc([N+](=O)[O-])cc1Cl)c1cc(Cl)ccc1O` reads 3.55 µM (active).
For `COCCO`, the call was inactive.
Same read-out and setting: with `COC(=O)c1ccccc1C(=O)O` the entry was “inactive”.
For the compound `CN(C)C(=O)Nc1ccc(Cl)c(Cl)c1`, the AC50 is 12.4 µM (active).
`S=C(S)NCCNC(=S)S.[Mn+2].[S-]C([S-])=NCCN=C([S-])[S-].[Zn+2]`: the AC50 is 0.252 µM (active).
`OB(O)O`: the compound was classed as inactive.
On the same count and under the same terms, with `CC(C)(c1ccc(O)cc1)c1ccc(O)cc1` the entry was “inactive”.
For the compound `CCCCC(CC)CN1C(=O)C2C3C=CC(C3)C2C1=O` (stereo not drawn), the AC50 was 33.7 µM (active).
Same read-out and setting: the result for `COC(=O)c1ccc(I)cc1S(=O)(=O)NC(=O)Nc1nc(C)nc(OC)n1` reads 20 µM (active).
Turning to `CCC(O)=C1C(=O)CC(C(=O)O)CC1=O` (stereo not drawn), the compound was called inactive.
For `c1ccc2[nH]c(-c3cscn3)nc2c1`, the concentration at half-maximal activity (AC50) is 0.781 µM (active).
Same read-out and setting: the result for `C=CCOC(Cn1ccnc1)c1ccc(Cl)cc1Cl` (stereo not drawn) reads 3.84 µM (active).
For the compound `CCCCCOC(=O)COc1cc(N2C(=O)C3=C(CCCC3)C2=O)c(F)cc1Cl`, the compound was called inactive.
On the same count and under the same terms, the result for `CCC(C)OC(=O)N1CCCCC1CCO` (stereo not drawn) reads “inactive”; that for `CCOC(=O)[C@H](C)Oc1ccc(Oc2nc3ccc(Cl)cc3o2)cc1`, “inactive”.
For `COC(=O)c1cccc(C)c1S(=O)(=O)NC(=O)Nc1nc(OCC(F)(F)F)nc(N(C)C)n1`, the concentration at half-maximal activity (AC50) was 8.53 µM (active).
As to `CCOC(=O)NCCOc1ccc(Oc2ccccc2)cc1`, the compound was called inactive.
